Among all 2,200 compounds or so, about 1,200 (55%) were called active. The limit is not given here; nearly all actives have IC50 up to about 92 µM. So high a share suggests a set chosen from earlier hits. This is one part of the list.
Experiment: counter assay for TAg ATPase ADP read-out – biochemical, ADP-Hunter, fluorescence, counter-screen (AID 2501);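 also: purified T antigen ATPase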
Settings: series mostly up to 100 µM

Row | SMILES | IC50
1 | CCOC(=O)C1(Cc2ccc(Cl)cc2)CCN(C(=O)CCc2ccncc2)CC1 | inactive
2 | CCn1c(SCC(=O)Nc2ccc(N(C)C)cc2)nnc1C1CC1 | 5.16 µM (active)
3 | O=c1c(OC2OC(CO)C(O)C(O)C2O)c(-c2ccc(O)c(O)c2)oc2cc(O)cc(O)c12 (stereo not drawn) | 6.33 µM (active)
4 | Cc1ccc2cc3c(N)[nH]nc3nc2c1 | 6.56 µM (active)
5 | O=C(c1cc(F)ccc1F)C1CCCN(C(=O)c2ccc(F)cc2Cl)C1 (stereo not drawn) | inactive
6 | CC(Cc1ccc(O)c(O)c1)C(C)Cc1ccc(O)c(O)c1 (stereo not drawn) | 22.3 µM (active)
7 | COc1ccc(-c2ccc(OC(=O)NC3CCS(=O)(=O)C3)cc2)cc1 (stereo not drawn) | 5.8 µM (active)
8 | CN(C)c1ccc(N/C=C/C(=O)C(F)(F)F)cc1 | 8.86 µM (active)
9 | O=C(O)CN1C(=O)/C(=C/c2ccc(N3CCCCC3)o2)SC1=S | 38.4 µM (active)
10 | O=C(CCN1CCN(c2ccccc2)CC1)N/N=C/c1ccc(O)c(O)c1O | inactive
11 | CC(NCC(=O)Nc1cc(S(=O)(=O)N2CCCCCC2)ccc1Cl)c1ccccc1 (stereo not drawn) | inactive
12 | COc1c2ccoc2nc2c(OC)c(O)ccc12 | 11.5 µM (active)
13 | CCn1cnc2cc(NCc3ccc(N(C)C)cc3)ccc21 | 10.5 µM (active)
14 | O=c1cc(-c2ccc(O)cc2)oc2cc(O)c(C3OC(CO)C(O)C(O)C3O)c(O)c12 (stereo not drawn) | 18.6 µM (active)
15 | CCOc1cc(C(c2c(C)[nH][nH]c2=O)c2c(C)[nH][nH]c2=O)ccc1O | 4.65 µM (active)
16 | Cc1ccc(C(=O)N(Cc2ccc3c(c2)OCO3)Cc2nc3ccccc3c(=O)[nH]2)cc1 | inactive
17 | COc1cc(/C=C2/C(=O)NN(c3ccc(Cl)cc3)C2=O)ccc1OC(=O)c1ccco1 | 80 µM (active)
18 | COc1ccc(NC2CCCN(C(=O)CCCn3cncn3)C2)cc1 (stereo not drawn) | 11.5 µM (active)
19 | C#CCOCCOCCOCCNc1nc(N2CCN(C(=O)CCCCCCCCCCNC(=O)[C@H](CCCN=C(N)N)n3cc(C[C@@H](C)CC)nn3)CC2)nc(N2CCN(C(=O)CCCCCCCCCCNC(=O)[C@@H]([C@H](C)CC)n3cc(CCCCCN)nn3)CC2)n1 | inactive
20 | O=c1c2ccccc2[nH]c2ccc(O)cc12 | 5.13 µM (active)
21 | C[C@@H]1O[C@@H](OC2C(O)C(OCCc3ccc(O)c(O)c3)OC(CO)C2OC(=O)/C=C/c2ccc(O)c(O)c2)[C@H](O)[C@H](O)[C@H]1O (stereo partly drawn) | 6.02 µM (active)
22 | Cc1ccsc1C(=O)NCc1ccccc1Cl | 81.4 µM (active)
23 | COc1ccc(N=Cc2nc(-c3ccccc3)oc2OC(C)=O)cc1 | inactive
24 | Cn1cccc1/C=N/N1CCN(c2ccccn2)CC1 | 7.28 µM (active)

Row | SMILES | IC50
25 | COc1cc(/C=C2\C(=O)ON=C2c2ccc(Cl)cc2)ccc1O | 18.5 µM (active)
26 | COc1cc(/C(C)=N/NC(=O)Cc2c(C)[nH][nH]c2=O)ccc1O | 3.72 µM (active)
27 | COc1c(F)c(F)c(C(=O)O)c(Nc2ccc(C)cc2)c1F | inactive
28 | CC(C)(C)NC(=O)COC(=O)c1cc(F)c(F)cc1Cl | inactive
29 | CC(/C=N/n1c(-c2cccnc2)n[nH]c1=S)=C\c1ccccc1 | 38.8 µM (active)
30 | O=C(Cn1c(=O)n(Cc2ccco2)c(=O)c2c3c(sc21)CCCCC3)Nc1ccccc1 | inactive
31 | O=C1OCC(CO)(CO)N=C1NNc1ccccc1Cl | 9.24 µM (active)
32 | CCc1cc(=O)oc2cc(OCC(N)=O)c(Cl)cc12 | inactive
33 | COc1cc(/C=N/n2c(-c3n[nH]c4c3CCC4)n[nH]c2=S)cc(OC)c1O | 8.78 µM (active)
34 | O=c1c2ccccc2sn1-c1nccs1 | 14.1 µM (active)
35 | CCN(CC)c1ccc(NC(=O)CSc2nc3nc(C)cc(C)c3c(=O)[nH]2)cc1 | 6.75 µM (active)
36 | CCCn1c(=O)c2ccccc2n2c(=S)[nH]nc12 | 3.07 µM (active)
37 | COc1ccc(N2CSC3=C(C#N)C(c4cccc(OC)c4OC)CC(=O)N3C2)cc1 (stereo not drawn) | 5.84 µM (active)
38 | CCOc1ccc(N2Nc3n[nH]c(N)c3N2)cc1 | 5.65 µM (active)
39 | CC(C)S(=O)(=O)C1=NSC2=NC(=O)/C(=C\c3ccc(-c4ccccc4)o3)C(=N)N21 | inactive
40 | COc1cc(-c2csc(C)n2)ccc1O | 3.58 µM (active)
41 | O=C(N/N=C/C=C\c1ccco1)c1ccccn1 | inactive
42 | COc1cc(/C=C2\SC(=S)N(NS(=O)(=O)c3ccc(C)cc3)C2=O)ccc1O | 8.48 µM (active)
43 | COc1cc(/C=N/NC(=O)c2cccc(S(=O)(=O)N3CCCC3)c2)ccc1O | 4.27 µM (active)
44 | CN1CCN(S(=O)(=O)c2ccc3c(c2)NC(=O)C2CCCN32)CC1 (stereo not drawn) | inactive
45 | O=c1[nH]c2cc3c(cc2cc1C(c1nnnn1CC1CCCO1)N1CCCCCC1)OCCO3 (stereo not drawn) | inactive
46 | COc1cc(/C=N/NC(=O)CSc2ccccn2)ccc1O | 4.11 µM (active)
47 | O=S(=O)(Nc1c(O)ccc2ccccc12)c1ccc(F)cc1 | inactive
48 | N#C/C(=C\c1coc2ccc(O)cc2c1=O)C(=O)Nc1nc2ccccc2s1 | 80.4 µM (active)

Row | SMILES | IC50
49 | O=C(c1ccc(CNS(=O)(=O)c2ccccc2)cc1)N1CCN(Cc2ccccc2)CC1 | inactive
50 | Cc1cc(SCC(=O)c2ccccc2)nc(C)n1 | inactive
51 | Cc1ccc(N(C=NC#N)CC(=O)N2CCN(c3ccccc3)CC2)cc1 | inactive
52 | COc1cccc(-n2c(SCc3cc(=O)oc4cc(O)c(O)cc34)nc3ccccc3c2=O)c1 | 49.8 µM (active)
53 | COc1cc(/C=N/NC(=O)CC2C(=O)NN=C2C)ccc1O (stereo not drawn) | 5.63 µM (active)
54 | COc1ccc2c(c1)-c1nc(/N=C/c3ccc(O)c(OC)c3)sc1CC2 | 3.97 µM (active)
55 | CCOC(=O)C1(C)C=C(Nc2ccc(O)cc2)C(=O)N1c1ccc(O)cc1 (stereo not drawn) | 2.33 µM (active)
56 | CC1=C(C)CS(=O)N(S(=O)(=O)c2ccc(Cl)cc2)C1 (stereo not drawn) | inactive
57 | Cc1ccc(NC(=O)NCCN2CCCCC2)cc1Cl | inactive
58 | COc1ccc(NC2CCCN(C(=O)CCn3cccn3)C2)cc1 (stereo not drawn) | 5.33 µM (active)
59 | Cc1cc(C(F)(F)F)nc2c(Cl)c(C(C)(C)C)nn12 | inactive
60 | Cc1nnc(NC(=O)c2cc(-c3ccco3)nc3ccccc23)s1 | inactive
61 | O=c1[nH]c2ccccc2n2c(-c3ccccc3)nnc12 | inactive
62 | c1ccc(-c2cccc(-c3ccccn3)n2)nc1 | inactive
63 | Oc1ccc(/C=N/N=C/c2ccc(O)c(O)c2)cc1O | 2.99 µM (active)
64 | Cc1nnc(Nc2ccc(O)cc2)[nH]c1=O | 3.89 µM (active)
65 | CCCC[n+]1c2ccccc2cc2ccccc21 | inactive
66 | CCOC(=O)c1c(N2C(=O)Nc3cc(Cl)c(Cl)cc3N2O)sc2c1CCCCC2 | inactive
67 | COC(=O)CCC(=O)OC1(C)C(=O)C=C2C=C3CCCN3C=C2C1=O (stereo not drawn) | inactive
68 | CCCC(=O)N=c1sc2c(OC)ccc(OC)c2n1C | inactive
69 | O=C(Nc1ccccc1F)c1coc(=O)c(Br)c1 | inactive
70 | NNC(=O)c1cc(-c2ccccc2)sc1N | 8.67 µM (active)
71 | O=C1ON=C(c2ccccc2)/C1=C\c1ccco1 | inactive
72 | O=C(CCc1ccc(O)c(O)c1)N/N=C/c1cc2c(cc1[N+](=O)[O-])OCO2 | inactive

Row | SMILES | IC50
73 | CN(C)c1ccc(NC(=O)CN2CCC(N3CCCCC3)CC2)cc1 | 6.64 µM (active)
74 | COc1cc(/C=N/NC(=O)CCc2c(C)n[nH]c2C)ccc1O | 4.69 µM (active)
75 | COc1cc(N2C(=O)C=CC2=O)c(OC)cc1Cl | inactive
76 | COc1cc(/C=N/NC(=O)CCn2nnc3ccccc32)ccc1O | 3.56 µM (active)
77 | CN(C)c1ccc(NC(N)=S)cc1 | 3.1 µM (active)
78 | COc1ccc(N=Cc2c(O)cc(C)oc2=O)cc1 | 6.29 µM (active)
79 | O=C(O)c1cc(-c2ccco2)nc2cc3ccccc3cc12 | inactive
80 | Oc1ccc(C=Nc2ccc(N3CCOCC3)cc2)c(O)c1 | 2.33 µM (active)
81 | CCC[C@@H]1CCCO[C@@](C(=O)NCc2ccc(S(C)(=O)=O)cc2)(C(F)(F)F)C1 | inactive
82 | C=C1C(=O)O[C@@H]2[C@H]3O[C@]3(C)CC/C=C(\C)CC[C@@H]12 | inactive
83 | Cc1ccc([C@@H]2[C@@H]3C(=O)N(c4ccccc4)C(=O)[C@@H]3[C@]3(C)C(=O)N(Cc4ccccn4)CC(=O)N23)o1 | inactive
84 | CCOC(=O)C1=C(C)N(c2ccccc2)C(=O)/C1=C\c1ccc(O)c(OC)c1 | inactive
85 | O=c1c2cc(O)c(O)cc2oc2cc(O)c(C3OC(CO)C(O)C(O)C3O)c(O)c12 (stereo not drawn) | 6.35 µM (active)
86 | O=C(Nc1ccc(O)cc1)c1ccc2c(c1)C(=O)N(Cc1ccco1)C2=O | 8.35 µM (active)
87 | COc1ccc(NS(=O)(=O)c2ccc(NS(=O)(=O)c3ccc(SC)cc3)cc2)c(OC)c1 | inactive
88 | Cc1[nH]n(-c2ccccc2)c(=S)c1C=Nc1ccc([N+](=O)[O-])cc1 | 48 µM (active)
89 | CC(=O)Oc1ccc(C(=O)Nc2ccccc2C(=O)N2CCCCC2)cc1 | inactive
90 | Oc1ccc(/C=N/NC(=S)NCC2CCCO2)cc1 (stereo not drawn) | 2.58 µM (active)
91 | Cc1cc(C)n(CCc2nc(-c3ccco3)cs2)n1 | inactive
92 | Cc1cc(F)ccc1S(=O)(=O)N(C(=O)c1ccncc1)c1ccc(OC(=O)c2ccncc2)cc1 | 48.3 µM (active)
93 | CC(C)(C)c1cc(C(=O)N/N=C/c2ccc(O)cc2)n(-c2ccccc2)n1 | 61.4 µM (active)
